# Measurements published in PubChem BioAssay AID652054 (National Center for Advancing Translational Sciences (NCATS), 2013).
# About 9,100 (2.5%) of roughly 360,000 compounds were called active. Roughly 4% stayed inconclusive and do not appear here. Many of the other results were omitted from the sample, so actives are more common in it than they were. Unmarked numbers belong to inactive results. Cut-off read from the data, not from the text of the source: active = max response below about -50%; inconclusive = no clear call, values can overlap the other calls; inactive = above that.
# Target: D(3) dopamine receptor (Homo sapiens) (UniProt P35462)
# Sequence (P35462 whole entry, looked up): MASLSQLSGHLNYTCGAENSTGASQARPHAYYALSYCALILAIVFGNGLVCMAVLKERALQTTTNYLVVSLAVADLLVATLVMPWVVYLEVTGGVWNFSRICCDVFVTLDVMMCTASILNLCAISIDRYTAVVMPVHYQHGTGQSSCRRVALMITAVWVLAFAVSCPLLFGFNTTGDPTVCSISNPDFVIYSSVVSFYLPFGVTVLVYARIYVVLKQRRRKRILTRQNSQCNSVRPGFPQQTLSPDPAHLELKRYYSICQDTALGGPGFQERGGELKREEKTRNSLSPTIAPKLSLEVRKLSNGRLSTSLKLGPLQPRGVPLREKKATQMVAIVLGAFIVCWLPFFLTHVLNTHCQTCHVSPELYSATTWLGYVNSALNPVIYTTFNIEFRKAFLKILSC
# Assay: qHTS of D3 Dopamine Receptor Antagonist: qHTS
# Conditions: D3R cells, DiscoveRx beta-arrestin luminescence, antagonist mode; active compounds read low
# How it was run: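 Cells expressing the human receptor were seeded at 1500 cells/well, incubated overnight at 37 degrees C in 5% CO2, then exposed to library compounds with dopamine controls for 90 minutes at 37 degrees C before luminescent detection.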
# % is set by controls: 0 for no effect and ±100 for the full control effect.
row,Compound,"max response, negative = inhibition"
1,CC(C)(C)c1ccc(C(=O)N2CCC(C(=O)N3CCCCC3)CC2)cc1,7.98%
2,CC1=C(C(=O)N2CCOCC2)CC(CC(=O)NCc2cccs2)C(=O)N1CCCN1CCCC1=O (stereo not given),0%
3,Cc1sc2ncnc(SCC(=O)NC3CCS(=O)(=O)C3)c2c1C (stereo not given),-20.5%
4,Cc1cccc(C)c1NC(=O)c1ccc(CN2CCc3ccccc3C2)cc1,-84.7% (active)
5,COc1cccc(CNC(=O)[C@@H]2CCCN2C(=O)[C@@H]2CCCN2C(=O)c2ccccc2)c1,-10.4%
6,O=[N+]([O-])c1ccc(N2CCNCC2)cc1NCc1cccnc1,1.82%
7,CN1OC[C@@H]2CN(C(=O)c3cccc4ccccc34)[C@H](c3ccc(N4CCCCC4)cc3)C[C@@H]21,0.382%
8,Cc1nc2c(OCc3ccc(Cl)cc3)cccn2c1N(C)Cc1cccs1,-0.327%
9,COc1ccc(N2CCN(Cc3ccc(Br)s3)CC2)cc1,-54.8% (active)
10,COc1ccc(NC(=S)N2CCC(NC(=O)c3cccc(F)c3)CC2)cc1,-3.67%
11,CCCNC(=O)C[C@@H]1CC[C@@H]2[C@H](COC[C@H](O)CN2C(=O)c2cc(Cl)cc(Cl)c2)O1,13.7%
12,COC(=O)C(NC(=O)c1ccc(OC)cc1)(Nc1ncc(S(=O)(=O)c2ccc([N+](=O)[O-])cc2)s1)C(F)(F)F (stereo not given),-81.6% (active)
13,COc1ccc(OCCCC(=O)Oc2ccc(OC)cc2)cc1,12.3%
14,COc1ccc(OC)c(NC(=O)c2sc3nc(C)cc(C)c3c2N)c1,22.5%
15,N=C(N)SCc1cccc2ccccc12,-51.3% (active)
16,CCN(Cc1ccncc1)C(=S)Nc1ccccc1C,27.7%
17,Cc1ccc2nc(-c3ccccc3)c(CC3CCCCC3)n2c1,-9.93%
18,CN1C(=O)/C(=N/OC(=O)c2ccccc2Br)c2ccccc21,0.409%
19,Cc1cc(Br)cn2c(Cc3ccccc3C(F)(F)F)c(-c3ccc(Cl)cc3)nc12,3.99%
20,CSCCC(c1nnnn1Cc1ccccc1)N1CCN(C/C=C/c2ccccc2)CC1 (stereo not given),-87.8% (active)
21,COC(=O)C1=CN(c2c(C)cc(C)cc2C)C(N)=C(C#N)C1c1cccc(F)c1 (stereo not given),2.73%
22,COC(=O)[C@@]1(Sc2ccc(C)cc2)CC(=O)N(c2cccc(SC)c2)[C@@H]1c1ccccc1,3.45%

row,Compound,"max response, negative = inhibition"
1,CCn1c(SCC(=O)N2CCCC2=O)nc2ccccc21,7.76%
2,CC(=O)C[C@@H]1OC[C@H](CO)N1S(=O)(=O)c1ccc(C)cc1,6.66%
3,O=C(c1ccc(Br)o1)N1CCN(CCOc2ccccc2)CC1,27.8%
4,CCOC(=O)[C@]12CCCC=C1N(CCC1=CCCCC1)C(=O)[C@H](CC(=O)N1CCN(C(=O)c3ccco3)CC1)C2,0%
5,O=C(CN1CCCCCC1)Nc1ccc(Br)cc1Br,-12.8%
6,Cc1ccc(CNCc2ccc3c(c2)OCO3)c(C)c1,-3.23%
7,CCOC(=O)[C@]12CCCC=C1N(CCC1=CCCCC1)C(=O)[C@H](CC(=O)N1CCSCC1)C2,21.2%
8,CC(C)=C(NC(=O)c1ccccc1)C(=O)N/N=C(\C)c1ccccc1O,-73.8% (active)
9,S=C1Nc2cc(Cl)ccc2Sc2ccccc21,4.03%
10,COc1ccccc1NC(=O)CN1CCN(S(=O)(=O)c2ccc(Br)cc2)CC1,-9.35%
11,CC1CCCCN1S(=O)(=O)c1ccc(C(=O)Nc2nnc(-c3cccs3)o2)cc1 (stereo not given),-63.3% (active)
12,COc1ccc(/C=N/NC(=O)CNC(=O)c2ccc(S(=O)(=O)N3CCCC3)cc2)c(OC)c1,-0.269%
13,S=c1c2[nH]cnc2ncn1CCSc1ncnc2nc[nH]c12,-78.7% (active)
14,CC1(C(=O)NS(=O)(=O)c2ccccc2)CCN1C(=O)C/C=C/c1ccccc1 (stereo not given),-9.32%
15,Cc1cc(Nc2ccc(C)c(C)c2)n2ncnc2n1,-15.7%
16,COC(=O)C[C@H]1C=C[C@H](NC(=O)c2ccc(F)cc2)[C@@H](CO)O1,0%
17,CCc1nc2c(OCCOc3ccc(F)cc3)cccn2c1N(C)C(=O)c1ccccc1F,9.16%
18,COc1ccc(CC2(CO)CCN(Cc3cnn(C)c3)CC2)cc1,4.38%
19,COc1ccccc1CNC(=O)CN1CCC(n2cnc3cc(F)ccc32)CC1,-0.289%
20,Cc1cccc(NC(=S)NCCN(C2CCCCC2)C2CCCC2)c1,-65.7% (active)
21,CCC1CCCCN1C(=S)NC(=O)c1ccco1 (stereo not given),-122% (active)
22,COc1ccccc1NC(=O)C(CC(=O)O)Cc1cc(C)cc(C)c1 (stereo not given),-7.58%

row,Compound,"max response, negative = inhibition"
1,CC(=O)Nc1cccc(-c2cc(NC=O)c3ncc(-c4ccc(F)c(Cl)c4)n3c2)c1,58.6%
2,CC(=O)Nc1cnc(-c2ccc(O)cc2C)cn1,12.9%
3,Cc1cc(Br)cn2c(Cc3cccc(F)c3)c(-c3cccc(Br)c3)nc12,0.913%
4,Cc1cc(Cl)ccc1C(=O)C1CCCN(C(=O)c2ccc3c(c2)OCO3)C1 (stereo not given),-7.01%
5,Cc1nnc(SCC(=O)Nc2cccc(N)c2)n1-c1ccccc1,9.89%
6,Cc1ccccc1S(=O)(=O)NC(=O)C1(C)CCN1C(=O)C1(c2ccccc2)CCCC1 (stereo not given),15.6%
7,CN1CCn2cnc(C(=O)NCC(=O)OC(C)(C)C)c2C1=O,-5.8%
8,CC1(C(=O)NS(=O)(=O)c2ccc(Cl)cc2)CCN1C(=O)CC1CCCC1 (stereo not given),-16%
9,CCOCCCNCc1ccc(OCc2ccc(F)cc2)c(OC)c1,13.1%
10,OC[C@@H]1CN(Cc2ccc3c(c2)OCO3)C[C@H](n2cnc3c(NCc4ccco4)ncnc32)O1,-5.45%
11,C[C@@H]1CN([C@H](C)CO)C(=O)CCCn2cc(nn2)CO[C@H]1CN(C)S(C)(=O)=O,12.7%
12,Cc1ccc(Cn2cc(CN3CC(N4CCN(C)CC4)CS3(=O)=O)nn2)cc1 (stereo not given),-6.65%
13,CC(=O)Nc1cc(-c2ccccc2F)cn2c(-c3cccc(C(F)(F)F)c3)cnc12,-2.07%
14,COc1cccc(C(O)Cc2nc3ccccc3n2C)c1OC (stereo not given),9.46%
15,Cc1ccc(Cn2c(C)c(C(=O)NCc3ccccc3C(F)(F)F)sc2=O)cc1,11.8%
16,CC(C)OCC(O)CN1CCN(C(c2ccccc2)c2ccccc2)CC1 (stereo not given),-50.4% (active)
17,Cc1ccccc1C(OCC(O)CN1CCCCC1CCO)c1ccccc1 (stereo not given),-53.3% (active)
18,CC(C)NC(=O)N1Cc2cc(C(=O)NCC(F)(F)F)nc(-c3cccc(-c4cc5ccccc5o4)c3)c2[C@@H]1CCO,18.7%
19,N#Cc1ccc(CSc2nnc(-c3ccccn3)n2-c2ccc(Cl)cc2)cc1,-15.7%
20,Cc1nn(CCOc2ccccc2)c(=O)n1-c1ccccc1F,-0.664%
21,O=C(NCc1ccc2c(c1)OCO2)c1ccc(Cl)s1,-10.3%
22,O=C(c1cccs1)N1C[C@H](n2cc(C3CC3)nn2)[C@@H](O)C[C@@H]1c1ccccc1,-2.86%

row,Compound,"max response, negative = inhibition"
1,COc1ccc(-c2cc(NC=O)c3ncc(-c4cccc(C(=O)N(C)C)c4)n3c2)c(OC)c1,-2.96%
2,CC(C)(C)CC(=O)Nc1nc(C(N)Cc2ccc(C(F)(F)F)cc2)cs1 (stereo not given),0%
3,CCCS(=O)(=O)NC(=O)C1(C)CCCN(C(=O)c2ccnc(Cl)c2)C1 (stereo not given),-5.74%
4,O=C(Nc1ccc2c(c1)OCCO2)C1c2ccccc2OCC(=O)N1Cc1ccccn1 (stereo not given),33.3%
5,CCCCC(=O)N(c1ccc(OC)cc1)C1C=CS(=O)(=O)C1 (stereo not given),-109% (active)
6,CCN(CC)CCC(c1cc(OC)c(OC)c(OC)c1)c1c(OC)cc(OC)c2c(-c3ccccc3)cc(=O)oc12 (stereo not given),15.7%
7,Cc1nccn1-c1ccc(NC(=O)[C@H]2O[C@@H](n3ccc(=O)[nH]c3=O)[C@H](O)[C@@H]2O)cc1,23.4%
8,Cc1ccnc(SC2CC(=O)N(c3ccccc3)C2=O)n1 (stereo not given),-15.3%
9,O=C(/C=C/c1ccccc1[N+](=O)[O-])OCC(=O)N1CCCC1,9.84%
10,Brc1ccc(CN2CC[C@H]3C=CCc4cccc(c43)C2)cc1,-107% (active)
11,Cc1cc(=O)oc2c(C)c(OC(C)C(=O)NC3CCN(Cc4ccccc4)CC3)ccc12 (stereo not given),4.52%
12,CCOC(=O)N1CCN(CCC(=O)Nc2ccccc2)CC1,-15.4%
13,COCCNCCOCCOc1cccc(OC)c1,6.73%
14,CCc1cccc(OC2OC(CO)C(O)C(O)C2NC(C)=O)c1 (stereo not given),-21.8%
15,Nc1ncnc2c1ncn2[C@@H]1O[C@H](C(=O)N2CCCN(Cc3ccccc3F)CC2)[C@@H](O)[C@H]1O,15%
16,COc1ccc(NC(=O)NC2CC3CCCC(C2)N3Cc2ccccc2)cc1 (stereo not given),-65.9% (active)
17,S=C(NN=C1CCN(Cc2ccccc2)CC1)NC1CCCCC1,-1.61%
18,CC[C@]12c3[nH]c4ccc(Cl)cc4c3CCN1C(=O)[C@@H](CC(=O)NCCN1CCOCC1)C[C@@H]2C(=O)N1CCN(C(=O)C2CC2)CC1,6.27%
19,COc1ccccc1CNC(=O)c1cc(-c2cc(Cl)ccc2C)n[nH]1,3%
